# Screening data (PubChem BioAssay)
# Hits are enriched below; roughly 1.6% of the tested compounds scored in any of these assays.
# KCNQ2 block: blocks the rat KCNQ2 potassium channel; B-score at 10 µM; actives 1.1% (n = 310,000); CHO-K1 KCNQ2, FluxOR thallium flux, 20 min; active compounds read low;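 active = fluorescence ratio B-score at most minus 3 library SDs, with starting brightness B-score within 2 library SDs, cut at about -5.5 in these data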
# KCNQ2 enhance: enhances the rat KCNQ2 potassium channel; CHO-K1 KCNQ2, FluxOR thallium flux fluorescence; active compounds read high; B-score at 10 µM; actives 0.54% (n = 310,000);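 active = fluorescence ratio B-score at least 3 SD of library B-scores, with initial fluorescence B-score within 3 of them, cut at about 5.3 in these data; same plate scores as AID 2156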;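 also: B-score of peak minus minimum over baseline fluorescence ratio after K+ and Tl+ stimulus; positive B-score means potentiation of KCNQ2 with more thallium influx and brighter signal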
# Kir21 confirm: confirmation of mouse Kir2.1 potassium channel inhibitors | shares compounds with KCNQ2 enhance | Kir2.1-expressing cells, FluxOR thallium flux fluorescence; active compounds read low | Tl flux remaining, % of negative control (active compounds read low), % at 10 µM | actives 41% (n = 2,300);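 active = Primary-screen hit whose thallium flux fell at least 3 control SD below untreated wells in both duplicates, with normal baseline fluorescence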;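 also: 0% = blank wells without stimulus and 100% = stimulated no-compound controls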
# HEK293 ctr: counter-screen for Kir2.1 inhibitors: effect in parental HEK293 cells; AID 2105; actives 19% (n = 2,300); shares compounds with KCNQ2 enhance; FluxOR thallium flux fluorescence; 0% = unstimulated blank wells; FluxOR signal as % of negative control (100 = no effect), % at 10 µM;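 active = dye signal at least 3 control SD above or below untreated wells in both duplicates, raw fluorescence within 3, either direction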;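 also: percent is based on the flux ratio of peak minus minimum fluorescence over baseline F0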
# CHO-K1 ctr: alters thallium flux in parental CHO-K1 cells, KCNQ2 counter-screen; shares compounds with KCNQ2 enhance; actives 43% (n = 1,200); FluxOR thallium flux fluorescence; zero = vehicle mean+3SD, 100% = vehicle-minus-blank window; activity increase over 3SD of controls, % at 10 µM;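 active = signal rise of at least 3 SD above the untreated control mean, in both duplicate wells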;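 also: counter screen of KCNQ2 potentiator hits so any rise reflects channel-independent effects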
# KCNQ1 sel pot: human KCNQ1 counter-target activity of KCNQ2 potentiators; shares compounds with KCNQ2 enhance; CHO KCNQ1 stable, FluxOR thallium flux fluorescence; beyond 3SD, as % of vehicle-control signal; activation over 3SD threshold, % at 10 µM; actives 28% (n = 1,200); AID 2283;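 active = fluorescence ratio rise of at least 3 SD of vehicle wells above their mean, in both replicate wells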;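 also: 0% = vehicle mean plus 3 SD and 100% = vehicle minus unstimulated blank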
# KCNQ2 pot confirm: rat KCNQ2 channel potentiator confirmation; actives 68% (n = 1,200); CHO-KCNQ2 cells, FluxOR thallium flux fluorescence; shares compounds with KCNQ2 enhance; potentiation, less the hit threshold, % at 10 µM;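 active = fluorescence ratio rising 3 SD or more over the vehicle control mean in both replicates, plus primary screen hit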;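 also: peak minus minimum thallium fluorescence divided by baseline after K/Tl stimulus; 0% = vehicle mean plus 3 SD and 100% = vehicle minus unstimulated blank difference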
# Kir2-1 sel: mouse Kir2.1 off-target activity of KCNQ2 potentiators. shares compounds with KCNQ2 enhance. HEK293 Kir2.1, FluxOR thallium flux fluorescence. activity over 3SD threshold, % at 10 µM. actives 2% (n = 1,200). AID 2345;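 active = fluorescence ratio rise of at least 3 SD above the vehicle-control mean, seen in both replicates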;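 also: 0% = vehicle mean plus 3 SD and 100% = vehicle minus no-stimulus blank window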
# KCNQ2 W236L MoA: rat KCNQ2 W236L mutant potentiation by KCNQ2 potentiators; shares compounds with KCNQ2 enhance; CHO KCNQ2-W236L, automated patch clamp current; current increase over 3SD of negative controls (%), active compounds read high, % at 25 µM; actives 10% (n = 940); AID 2558;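 active = current increase at least 3 SD of the untreated controls above them in both duplicate recordings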
# Active calls of the source: *; i = inactive; x = not tested or not shown.
SMILES,KCNQ2 block,KCNQ2 enhance,Kir21 confirm,HEK293 ctr,others
Cc1nc2sc3c(c2c(=O)n1NC(=O)CCBr)CCCC3,i,6.61*,i,i,CHO-K1 ctr=-6.7;KCNQ1 sel pot=-3.7;KCNQ2 pot confirm=11.3*;Kir2-1 sel=-35.9;KCNQ2 W236L MoA=i
COCCNC(=O)Cc1cn(C)c2ccccc12,i,1.11,x,x,
Cc1ccccc1CSc1nnc(-c2ccco2)n1Cc1ccco1,i,x,50.0%*,i,
CCN(CC)CCOC(=O)CCc1cccc2ccccc12,i,2.08,x,x,
CCn1nnc2sc3c(c2c1=O)CCC(C)C3 (centres undefined),i,x,x,x,
CCc1ccc(C)[n+](CC(=O)c2cccs2)c1,i,0.31,x,x,
COCCn1c(Cc2ccccc2)nnc1SCC(=O)NC1CCCCC1,i,0.63,x,x,
Cc1ccccc1-c1noc(CCC(=O)NCc2ccco2)n1,i,x,x,x,
COc1cc(CN2CCN(C(c3ccccc3)c3ccccc3)CC2)cc(OC)c1OC,i,x,x,x,
COC(=O)CN1C(=O)Nc2ccc(Br)cc2C1c1ccccc1 (centres undefined),i,6.74*,i,i,CHO-K1 ctr=-16.3;KCNQ1 sel pot=-9.8;KCNQ2 pot confirm=52.2*;Kir2-1 sel=-47.9;KCNQ2 W236L MoA=i
O=C(CSc1ccc(-c2ccc(F)cc2)nn1)N1CCOCC1,i,0.15,x,x,
COc1ccc(CC2(CO)CCN(S(=O)(=O)c3sccc3C)CC2)cc1,i,x,x,x,
Cc1ccsc1/C=N/Nc1ccc(F)cc1F,i,x,x,x,
CCc1cc(Br)ccc1NC(=S)NCCc1ccccc1,i,x,62.0%*,i,
C[Si](C)(C)n1ccnc1,i,0.67,x,x,
c1ccc(-c2ccccc2OCCN2CCCC2)cc1,i,x,x,x,
Cc1nn(C)c(C(=O)NC(=S)Nc2ccccc2Br)c1Cl,i,6.84*,i,215.5%*,CHO-K1 ctr=-0.3;KCNQ1 sel pot=-7.5;KCNQ2 pot confirm=54.7*;Kir2-1 sel=-20.1;KCNQ2 W236L MoA=i
COc1cc(CNCCCCO)ccc1OCc1ccccc1F,i,0.1,x,x,
COCCn1c(=S)[nH]c2sc3c(c2c1=O)CCC(C)C3 (centres undefined),i,15.5*,i,i,CHO-K1 ctr=-0.5;KCNQ1 sel pot=3.6*;KCNQ2 pot confirm=71.3*;Kir2-1 sel=11.2*;KCNQ2 W236L MoA=i
Cc1nonc1OCCNC(=O)C12CC3CC(CC(C3)C1)C2,i,13.2*,i,73.5%*,CHO-K1 ctr=74.2*;KCNQ1 sel pot=-20.1;KCNQ2 pot confirm=-13.6;Kir2-1 sel=-41.2
CC(=O)c1ccc(NC(=O)C(C)OC(=O)c2cccc(-n3cnnn3)c2)cc1 (centres undefined),i,0.27,x,x,
O=c1ccsn1Cc1ccccc1,i,5.65*,x,x,CHO-K1 ctr=-17.8;KCNQ1 sel pot=-17.2;KCNQ2 pot confirm=-4.3;Kir2-1 sel=-63.2
COc1ccc(NC(=S)N2CCC(c3ccccc3)C2)cc1 (centres undefined),i,0.91,x,x,
O=C(c1ccc(CNc2c(N3CCCC3)c(=O)c2=O)cc1)N1CCc2ccccc2C1,i,x,x,x,
CC1CCCCN1C(=S)Nc1ccc2nc3n(c(=O)c2c1)CCCCC3 (centres undefined),i,x,x,x,
SMILES,KCNQ2 block,KCNQ2 enhance,Kir21 confirm,HEK293 ctr,others
O=C(Cc1ccc(O)cc1)N/N=C/c1cccnc1,i,0.01,x,x,
CC1CCN(C(=O)COc2ccc3ccccc3c2Br)CC1,i,16.2*,i,i,CHO-K1 ctr=-0.8;KCNQ1 sel pot=-10.9;KCNQ2 pot confirm=31.7*;Kir2-1 sel=-38.3;KCNQ2 W236L MoA=i
CC(Oc1ccccc1)C(=O)N=C1SC2CS(=O)(=O)CC2N1Cc1ccccc1 (centres undefined),i,0.5,x,x,
O=C(COC(=O)Cn1cnc2ccccc2c1=O)Nc1ccccc1Sc1ccc(Cl)cc1,i,x,x,x,
COc1ccc2nc(-n3c(C)ccc3C)sc2c1,i,0.47,x,x,
CC1CCc2sc(NC(=O)C3CC(Cl)=CCC3C(=O)O)c(C#N)c2C1 (centres undefined),i,4.49,x,x,
CCC1(c2ccccc2)NC(=S)N(c2ccc(C)c(C)c2)N1 (centres undefined),i,12.9*,i,435.0%*,CHO-K1 ctr=-5.3;KCNQ1 sel pot=-18.5;KCNQ2 pot confirm=55.2*;Kir2-1 sel=-19.1;KCNQ2 W236L MoA=i
O=C(Nc1cn(-c2ccccc2)nc1-c1ccc(Cl)cc1)c1ccccc1,i,x,x,x,
C=CCn1c(SCC(=O)N2CCOCC2)nc2sc3c(c2c1=O)CCCC3,i,2.48,x,x,
Cc1ccc(-c2nc(C)sc2CC(=O)Nc2cccc(C)c2C)cc1,i,x,x,x,
CC1CCc2c(sc3ncnc(SCC(=O)c4ccccc4)c23)C1 (centres undefined),i,1.83,x,x,
COc1ccc(NC(=O)n2ncc3cc(Cl)ccc32)cc1OC,i,0.46,x,x,
Cc1cc(C)cc(N(C(=O)c2ccccn2)C(C(=O)NC2CCCCC2)c2ccncc2)c1 (centres undefined),i,x,x,x,
O=C(CCNS(=O)(=O)c1ccccc1F)N1CCN(S(=O)(=O)c2cccc(F)c2)CC1,i,x,x,x,
N#Cc1c(N2CCOCC2)nc(N2CCCCC2)c2c1CCN(C1CCCCC1)C2,i,10.8*,i,i,CHO-K1 ctr=-15.7;KCNQ1 sel pot=10.4*;KCNQ2 pot confirm=16.2*;Kir2-1 sel=-21.9;KCNQ2 W236L MoA=i
CSC(=S)N/N=C/c1ccc(Br)cc1,i,7.11*,i,254.5%*,CHO-K1 ctr=-3.8;KCNQ1 sel pot=38.7*;KCNQ2 pot confirm=-7.2;Kir2-1 sel=-22.7
CCN(CC)S(=O)(=O)c1ccc(C)c(NC(=O)COc2ccc(Cl)cc2Br)c1,i,0.05,x,x,
O=C(NC(=O)c1ccccc1O)c1ccc2c(c1)CCO2,i,x,x,x,
Oc1c(CN2CCN(c3ccccn3)CC2)cc(Cl)c2cccnc12,i,11*,i,146.0%*,CHO-K1 ctr=4.1*;KCNQ1 sel pot=-4.9;KCNQ2 pot confirm=23.5*;Kir2-1 sel=-25.4;KCNQ2 W236L MoA=i
NC(=NCc1ccco1)NC(=O)c1ccc(Cl)cc1,i,7.03*,i,i,CHO-K1 ctr=2.6*;KCNQ1 sel pot=-21.6;KCNQ2 pot confirm=51.0*;Kir2-1 sel=-48.9;KCNQ2 W236L MoA=i
CC1CCc2cc(F)ccc2N1C(=O)CSc1nnc2c(n1)[nH]c1ccc(F)cc12 (centres undefined),i,x,x,x,
CCCCCNC(=O)c1cccc(S(=O)(=O)N2CC3(C)CC2CC(C)(C)C3)c1 (centres undefined),i,2.23,x,x,
N#Cc1c(C(F)(F)F)cc(-c2ccc(F)cc2)[nH]c1=O,i,1.53,x,x,
CS(=O)(=O)c1nc(S(=O)(=O)c2ccc(Cl)cc2)c(NCCCn2ccnc2)s1,i,x,x,x,
CN(C)CCCN(C(=O)c1ccc2c(c1)OCCO2)c1nc2ccc(Cl)cc2s1,i,x,54.0%*,i,
Cc1nn(Cc2n[nH]c(=S)n2Cc2ccccc2)c(C)c1Cl,i,0.1,x,x,
